# Data as given in PubChem BioAssay.
# Molecular target: Epidermal growth factor receptor (Homo sapiens) (UniProt P00533)
# Experiment: EGFR binders on small-molecule microarrays, primary screen, biochemical, small-molecule microarray, 635 nm fluorescence (AID 1104);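 also: score merges 667 nm emission intensity with spot signal to noise over triplicate slides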
# Conditions: EGFR binding, higher = more signal
# Chain of Epidermal growth factor receptor (Homo sapiens) (P00533 whole entry, looked up): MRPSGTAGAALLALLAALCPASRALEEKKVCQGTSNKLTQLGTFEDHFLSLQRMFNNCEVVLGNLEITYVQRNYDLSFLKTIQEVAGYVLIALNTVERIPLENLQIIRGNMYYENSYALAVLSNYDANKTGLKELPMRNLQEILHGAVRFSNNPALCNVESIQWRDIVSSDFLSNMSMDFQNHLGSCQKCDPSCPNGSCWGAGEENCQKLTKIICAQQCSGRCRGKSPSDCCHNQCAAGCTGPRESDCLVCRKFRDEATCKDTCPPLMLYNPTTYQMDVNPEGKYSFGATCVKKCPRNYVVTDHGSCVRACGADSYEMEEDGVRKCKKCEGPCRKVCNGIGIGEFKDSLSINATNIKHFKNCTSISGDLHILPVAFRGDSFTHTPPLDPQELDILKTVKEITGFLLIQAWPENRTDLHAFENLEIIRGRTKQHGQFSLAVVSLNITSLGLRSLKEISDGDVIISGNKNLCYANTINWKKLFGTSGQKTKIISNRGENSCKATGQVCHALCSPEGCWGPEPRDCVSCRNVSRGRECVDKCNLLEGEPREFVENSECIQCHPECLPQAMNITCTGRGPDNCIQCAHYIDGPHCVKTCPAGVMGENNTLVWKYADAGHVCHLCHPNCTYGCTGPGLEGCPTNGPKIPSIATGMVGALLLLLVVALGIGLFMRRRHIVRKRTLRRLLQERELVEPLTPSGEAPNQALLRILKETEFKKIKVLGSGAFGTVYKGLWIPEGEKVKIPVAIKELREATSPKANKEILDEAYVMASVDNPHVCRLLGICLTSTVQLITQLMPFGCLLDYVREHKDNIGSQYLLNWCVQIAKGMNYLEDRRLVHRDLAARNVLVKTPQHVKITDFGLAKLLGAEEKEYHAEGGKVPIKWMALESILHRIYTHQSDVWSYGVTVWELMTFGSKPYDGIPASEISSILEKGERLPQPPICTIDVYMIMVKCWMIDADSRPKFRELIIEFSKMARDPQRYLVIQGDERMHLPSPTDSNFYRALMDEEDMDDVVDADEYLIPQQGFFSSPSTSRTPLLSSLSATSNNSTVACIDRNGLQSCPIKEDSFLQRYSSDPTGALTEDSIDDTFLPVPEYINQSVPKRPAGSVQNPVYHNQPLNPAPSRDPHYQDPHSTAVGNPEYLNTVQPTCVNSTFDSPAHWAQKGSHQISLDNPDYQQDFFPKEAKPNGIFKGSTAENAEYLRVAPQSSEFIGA
row,Structure (SMILES),composite z-score
1,Cc1ccccc1C(O)C1C=CC2C(=O)N(c3ccccc3)C(=O)C2N1Nc1ccc(C(C)C)cc1 (stereo not given),0.304
2,CCS[C@H]1[C@@H](C(=O)O)[C@H](c2ccc(C)cc2)N(S(=O)(=O)c2ccc(C)cc2)[C@@H]1CC,0.0771
3,COc1cc(NN2C(C(O)c3ccco3)C=CC3C(=O)N(c4ccccc4)C(=O)C32)cc(OC)c1OC (stereo not given),-0.395
4,CNS(=O)(=O)c1ccc(C)cc1,0.434
5,O=C1N(Cc2ccccc2)c2ccccc2[C@@H]2OC(c3ccc(OCCCO)cc3)=N[C@]12CCS(=O)(=O)c1ccccc1,-0.24
6,COc1cc2c(cc1O)C(C1CC1)N(Cc1sc3ccccc3c1Cl)CC2 (stereo not given),-0.0122
7,Oc1ccc2cc[n+](Cc3sc4ccccc4c3Cl)cc2c1,-0.0568
8,CC(C)N1C(=O)C[C@@](C(=O)NCC(F)(F)F)(c2ccc([N+](=O)[O-])cc2)[C@H]1c1ccc(CO)cc1,-0.399
9,COCCCNC(=O)[C@@]1(C)c2ccccc2C(=O)N(C(C)C)[C@H]1c1ccc(CO)cc1,0.517
10,COCCOC(=O)N1C(=O)[C@@]2(c3cc(C#CCC(C(=O)OC)C(=O)OC)ccc31)[C@H](c1ccccc1OCCO)N1[C@H](c3ccccc3)[C@H](c3ccccc3)OC(=O)[C@H]1[C@@H]2C(=O)N1CCN(c2ncccn2)CC1,0.94
11,CCOC(=O)[C@H]1C/C=C/C[C@H](C(=O)OCC)C(=O)O[C@H]2[C@@H](OC)O[C@H](CO)[C@@H](OC(=O)c3c(OC)cccc3OC)[C@@H]2OC1=O,-0.13
12,C=C(COC)/C(=C/C[C@@H](OC(=O)c1ccncc1)c1ccc(CO)o1)c1cc(C(=O)OC)ccc1OC,1.06
13,CC(C)N1C(=O)c2ccccc2[C@](C)(C(=O)NCCN2CCOCC2)[C@@H]1c1ccc(CO)cc1,-1.13
14,COCCCNC(=O)[C@@H]1c2ccccc2C(=O)N(Cc2ccccc2Cl)[C@H]1c1ccc(CO)cc1,0.245
15,CC(C)NC(=O)[C@@]1(c2ccc([N+](=O)[O-])cc2)CC(=O)N(C2CCCCC2)[C@@H]1c1ccc(CO)cc1I,-0.527
16,C=C(CCCC)/C(=C/C[C@H](OC(C)=O)c1ccccc1OCCO)c1cc(C(=O)OC)ccc1OC,-0.184
17,COCCOC(=O)N1C(=O)[C@@]2(c3cc(C#Cc4ccc(OC)cc4)ccc31)[C@H](c1ccc(O)cc1)N1[C@H](c3ccccc3)[C@H](c3ccccc3)OC(=O)[C@H]1[C@@H]2C(=O)N1CCc2cc(OC)c(OC)cc2C1,0.386
18,O=C1C2C=CC(C(O)Cc3ccccc3)N(n3cnnc3)C2C(=O)N1Cc1ccccc1 (stereo not given),-0.216

row,Structure (SMILES),composite z-score
1,C=CC[C@]1(C(=O)NCc2ccccc2)N=C(c2ccc(OCCCO)cc2)O[C@H]1c1ccccc1N=[N+]=[N-],0.174
2,CCOC(=O)C[C@H]1[C@H](OC(=O)c2ccc(C(=O)c3ccccc3)cc2)[C@@H](NC(=O)c2ccc3ccccc3n2)c2cc(OCCCO)ccc2N1C(=O)c1ccccc1,-0.278
3,CN(C)C(=O)[C@@]1(CCS(=O)(=O)c2ccccc2)COC(c2ccc(OCCCO)cc2)=N1,0.0041
4,COc1ccccc1CN1C(=O)c2ccccc2[C@@H](C(=O)NC2CC2)[C@@H]1c1ccc(CO)cc1,0.521
5,COC(=O)[C@H](Cc1ccccc1)N[C@@H](/C=C/C1CC1)[C@H](O)Cc1ccccc1,-0.463
6,O=C1C2C=CC(C(O)c3cccc4ccccc34)N(Nc3ccccc3F)C2C(=O)N1c1ccccc1 (stereo not given),0.172
7,O=C(CS)NCCCCCCNC(=O)[C@@H]1C[C@@H]2C(=O)N[C@@H](Cc3ccccc3)C(=O)N2[C@@H]1c1cccc(OCCO)c1,0.557
8,NC(=O)NCC#Cc1ccc2c(c1)[C@]1(C(=O)N2)[C@H](C(N)=O)[C@H]2C(=O)O[C@H](c3ccccc3)[C@H](c3ccccc3)N2[C@@H]1c1ccc(O)cc1,-0.858
9,CCCC[C@@H]1C[C@H]1[C@@H](NC(=O)c1cccs1)c1ccc(-c2ccccc2)cc1,-0.0136
10,C=CCOC(=O)[C@H]1[C@@H]2C(=O)O[C@@H](c3ccccc3)[C@@H](c3ccccc3)N2[C@@H](c2ccc(OCCOC(=O)[C@@H]3C[C@@H]4C(=O)N[C@@H](CCCCNC(C)=O)C(=O)N4[C@@H]3c3ccc(O)cc3)cc2)[C@]12C(=O)Nc1ccccc12,0.673
11,CCCCCCc1nc(-c2ccc(OC)nc2)cc2c1[Si](C(C)C)(C(C)C)O[C@H]2c1ccccc1,0.31
12,CC(C)C(CO)N1C(=O)[C@@H]2C3C(=O)OCCC/C=C\[C@H]3OC23C=CCN(CCN2CCOCC2)C(=O)[C@@H]13 (stereo not given in full),-0.203
13,C=C(COC)/C(=C/C[C@@H](OC(C)=O)c1ccc(OCCO)cc1)c1cnc2ccccc2c1,0.824
14,CN(C)CCCCCCNC(=O)[C@@H]1C[C@@H]2C(=O)N[C@@H](Cc3ccccc3)C(=O)N2[C@@H]1c1ccc(O)cc1,1.37
15,Cc1nc2cc(Br)ccc2c(=O)o1,0.427
16,COCCOC(=O)N1C(=O)[C@@]2(c3ccccc31)[C@H](c1ccc(O)cc1)N1[C@H](c3ccccc3)[C@H](c3ccccc3)OC(=O)[C@H]1[C@@H]2C(=O)Nc1nc2ccccc2s1,0.252
17,COCC(=C=CC[C@@H](O)c1cccc(OCCO)c1)C[C@@H](O)c1ccccn1,0.101
